Data published in PubChem BioAssay (NCATS).
“And” between values parts separate entries of the source, which are not always exact repeats. Identical values can stand only once. Records with an inconclusive call do not appear. The source made the active and inactive calls. Unless noted, calls come from the whole dose curve.

How the values were obtained:
[1] = target: Parathyroid hormone/parathyroid hormone-related peptide receptor (Homo sapiens) (UniProt Q03431); test: qHTS for PTHR1 Agonists: Optimization Screen against the NCGC LOPAC library (AID 1347079; active = well fitted curve in the direction sought with a large enough effect; an effect the other way counts as inactive or inconclusive;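 note: GloSensor cAMP luminescence in HEK-293 GP2 cells expressing human PTHR1 with IBMX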); details: HEK293 GP2 PTHR1 GloSensor cAMP luminescence, 1 h; series mostly up to 57.1 µM
Method in brief: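 Agonist readout: GloSensor cAMP luminescence, read after 15 min at room temperature. HEK-293-derived GP2 line carries PTHR1; compounds tested as a titration for 1 hr at 37C in presence of IBMX. M-PTH (1-15) served as control.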

[2] = qHTS for Inhibitors of the Functional Ribonucleoprotein Complex (vRNP) of Lassa (LASV) Arenavirus: LASV Primary Screen - GLuc reporter signal (AID 1347082; calls by dose curve; tested in HEK293 reporter line; note: nearly all actives have a fitted effect of over 60% in size; note: potency is the fitted concentration of half-maximal effect); details: LASV minigenome vRNP, Gaussia luciferase reporter; series mostly up to 57.5 µM
[3] = qHTS for Inhibitors of the Functional Ribonucleoprotein Complex (vRNP) of Lassa (LASV) Arenavirus: Viability assay - alamar blue signal for LASV Primary Screen (AID 1347083; calls by dose curve; tested in HEK293 reporter line; note: nearly all actives have a fitted effect of over 80% in size; note: potency is the fitted concentration of half-maximal effect); details: cell viability, alamar blue fluorescence (LASV minigenome counter-screen); series mostly up to 57.5 µM
[4] = qHTS for Inhibitors of the Functional Ribonucleoprotein Complex (vRNP) of Lymphocytic Choriomeningitis Arenaviruses (LCMV): Viability assay - alamar blue signal for LCMV Primary Screen (AID 1347085; calls by dose curve; tested in HEK293 reporter line; note: nearly all actives have a fitted effect of over 80% in size; note: potency is the fitted concentration of half-maximal effect); details: alamar blue viability counter-screen, LCMV vRNP screen cells; series mostly up to 57.5 µM
[5] = target: Nucleoprotein (Lymphocytic choriomeningitis virus (strain Armstrong)) (UniProt P09992); test: qHTS for Inhibitors of the Functional Ribonucleoprotein Complex (vRNP) of Lymphocytic Choriomeningitis Arenaviruses (LCMV): LCMV Primary Screen - GLuc reporter signal (AID 1347086); details: LCMV minigenome vRNP cell assay, Gaussia luciferase reporter; series mostly up to 57.5 µM; note: nearly all actives have a fitted effect of over 70% in size; note: potency is the fitted concentration of half-maximal effect
[6] = qHTS of pediatric cancer cell lines to identify multiple opportunities for drug repurposing: Primary screen for TC32 cells (AID 1347089; active = well fitted curve in the direction sought with a large enough effect; an effect the other way counts as inactive or inconclusive; note: nearly all actives have a fitted effect of over 60% in size; note: potency is the fitted concentration of half-maximal effect); details: TC32 Ewing sarcoma viability, CellTiter-Glo luminescence, 48 h; series mostly up to 45.8 µM
Method in brief: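 In the primary qHTS, MIPE compounds were tested at 11 concentrations (0.78 nM to 46 µM) and NPC compounds at 8 (0.59 nM to 46 µM) on TC32 cells for 48 h. CellTiter-Glo luminescence gave viability.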

[7] = qHTS of pediatric cancer cell lines to identify multiple opportunities for drug repurposing: Primary screen for DAOY cells (AID 1347090; active = well fitted curve in the direction sought with a large enough effect; an effect the other way counts as inactive or inconclusive; note: nearly all actives have a fitted effect of over 55% in size; note: potency is the fitted concentration of half-maximal effect); details: DAOY medulloblastoma viability, CellTiter-Glo luminescence, 48 h; series mostly up to 46 µM
Method in brief: (§1)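 Eight- or eleven-point concentration series, 48 h treatment at 37 degrees C in growth media; readout CellTiter-Glo luminescence. Potency and efficacy were taken from the concentration-response curves.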

[8] = qHTS of pediatric cancer cell lines to identify multiple opportunities for drug repurposing: Primary screen for SJ-GBM2 cells (AID 1347091; active = well fitted curve in the direction sought with a large enough effect; an effect the other way counts as inactive or inconclusive; note: potency is the fitted concentration of half-maximal effect); details: SJ-GBM2 viability, CellTiter-Glo luminescence, 48 h; series mostly up to 46 µM
Method in brief: as §1

[9] = qHTS of pediatric cancer cell lines to identify multiple opportunities for drug repurposing: Primary screen for A673 cells (AID 1347092; active = well fitted curve in the direction sought with a large enough effect; an effect the other way counts as inactive or inconclusive; note: nearly all actives have a fitted effect of over 45% in size; note: potency is the fitted concentration of half-maximal effect); details: A673 Ewing sarcoma viability, CellTiter-Glo ATP luminescence, 48 h; series mostly up to 46 µM
Method in brief: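 48 h compound exposure, A673, 500-1,000 cells/well, 37 degrees C/5% CO2. MIPE: 11-point, 0.78 nM-46 µM; NPC: 8-point, 0.59 nM-46 µM (final). Readout CellTiter-Glo luminescence after 15 min RT.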

[10] = qHTS of pediatric cancer cell lines to identify multiple opportunities for drug repurposing: Primary screen for SK-N-MC cells (AID 1347093; active = well fitted curve in the direction sought with a large enough effect; an effect the other way counts as inactive or inconclusive); details: SK-N-MC viability, CellTiter-Glo luminescence, 48 h; series mostly up to 46 µM
Method in brief: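 Metabolically active cells were quantified by ATP-dependent luminescence (CellTiter-Glo, 15 min at room temperature) following 48 h treatment. Cells had been plated at 500-1,000 per well and settled for 5 h beforehand.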

Measured: Potency

Chain of Parathyroid hormone/parathyroid hormone-related peptide receptor (Homo sapiens) (Q03431 whole entry, looked up): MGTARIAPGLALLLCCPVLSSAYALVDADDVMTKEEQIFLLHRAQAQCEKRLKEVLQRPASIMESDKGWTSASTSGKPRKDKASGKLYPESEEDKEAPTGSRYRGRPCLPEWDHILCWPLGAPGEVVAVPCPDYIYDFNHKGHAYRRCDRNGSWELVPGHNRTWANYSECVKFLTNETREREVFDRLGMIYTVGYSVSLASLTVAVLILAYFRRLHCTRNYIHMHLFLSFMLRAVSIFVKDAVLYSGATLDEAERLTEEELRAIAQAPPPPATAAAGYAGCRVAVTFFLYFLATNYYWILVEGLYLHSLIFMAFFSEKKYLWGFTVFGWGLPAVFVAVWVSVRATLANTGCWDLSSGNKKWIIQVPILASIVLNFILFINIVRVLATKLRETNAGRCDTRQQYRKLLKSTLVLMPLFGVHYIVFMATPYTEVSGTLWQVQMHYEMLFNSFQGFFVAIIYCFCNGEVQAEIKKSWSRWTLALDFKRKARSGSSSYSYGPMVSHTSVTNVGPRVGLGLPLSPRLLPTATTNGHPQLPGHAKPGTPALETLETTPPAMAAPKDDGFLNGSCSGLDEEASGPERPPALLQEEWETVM
Chain of Nucleoprotein (Lymphocytic choriomeningitis virus (strain Armstrong)) (P09992 whole entry, looked up): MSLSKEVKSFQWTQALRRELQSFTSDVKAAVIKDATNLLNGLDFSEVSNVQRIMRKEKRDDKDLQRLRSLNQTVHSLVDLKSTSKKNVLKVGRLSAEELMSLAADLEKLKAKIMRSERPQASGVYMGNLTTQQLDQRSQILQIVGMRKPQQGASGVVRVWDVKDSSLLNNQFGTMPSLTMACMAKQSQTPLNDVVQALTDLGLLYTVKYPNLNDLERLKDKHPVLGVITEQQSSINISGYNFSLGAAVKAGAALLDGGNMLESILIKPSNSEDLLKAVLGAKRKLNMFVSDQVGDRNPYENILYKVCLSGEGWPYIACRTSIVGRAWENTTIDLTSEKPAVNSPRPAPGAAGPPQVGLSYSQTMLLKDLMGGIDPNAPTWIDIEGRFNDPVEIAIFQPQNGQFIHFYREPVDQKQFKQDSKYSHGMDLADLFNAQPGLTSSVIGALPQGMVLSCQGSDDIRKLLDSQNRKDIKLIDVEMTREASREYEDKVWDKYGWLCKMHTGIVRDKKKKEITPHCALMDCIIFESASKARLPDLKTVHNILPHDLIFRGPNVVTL

CCCN1CCC[C@@H]2Cc3[nH]ncc3C[C@H]21
not listed: [10]
inactive: all other assays above

O=c1[nH]c2ccccc2n1CCCN1CCC(n2c(=O)[nH]c3cc(Cl)ccc32)CC1
inactive: all assays above

CC(=O)[C@H]1CC[C@H]2[C@@H]3CC[C@H]4C[C@](C)(O)CC[C@]4(C)[C@H]3CC[C@]12C
not listed: [6]
inactive: all other assays above

C[C@]12CCC(=O)C(O)=C1CC[C@@H]1[C@@H]2CC[C@]2(C)C(=O)CC[C@@H]12
not listed: [10]
inactive: all other assays above

CC(=O)[C@H]1CC[C@H]2[C@@H]3CC[C@H]4C[C@H](O)CC[C@]4(C)[C@H]3C(=O)C[C@]12C
not listed: [6]
inactive: all other assays above

Nc1ccncc1
not listed: [10]
inactive: all other assays above

Cc1cccc(C)c1NC1=NCCCS1
inactive: all assays above

Cn1ccc2cc3c(cc21)CCN3C(=O)Nc1cccnc1
inactive: [2]

Fc1ccc(C(OCCN2CCN(CCCc3ccccc3)CC2)c2ccc(F)cc2)cc1
inactive: [1]
active: [2] 34.3 µM | [5] 30.6 µM | [6] 13.1 µM | [7] 23.5 µM | [8] 20.9 µM and 16.8 µM | [9] 14.8 µM

NCC1(CC(=O)O)CCCCC1
not listed: [10]
inactive: all other assays above

N[C@@H]1CONC1=O
inactive: [2] | [3] | [4] | [5]

O=C1NC(=O)C(c2ccccc2)(c2ccccc2)N1
inactive: [2] | [3] | [4] | [5]

CCOC(=O)C1=C(C)NC(C)=C(C(=O)OC)C1c1cccc(Cl)c1Cl (stereo not drawn)
inactive: [2] | [3] | [4] | [5]

CCN(CC)CCCC(C)Nc1ccnc2cc(Cl)ccc12 (stereo not drawn)
inactive: [2] | [3] | [4]

CN(C)CCCN1c2ccccc2Sc2ccc(Cl)cc21
inactive: [2]

OCCN(CCO)c1nc(N2CCCCC2)c2nc(N(CCO)CCO)nc(N3CCCCC3)c2n1
inactive: [2] | [3] | [4] | [5]

CSc1ccc2c(c1)N(CCC1CCCCN1C)c1ccccc1S2 (stereo not drawn)
inactive: [2]

COC(=O)Nc1nc2ccc(C(=O)c3cccs3)cc2[nH]1
active: [3] 54.4 nM | [4] 0.0273 µM
inactive: [2]

CNCCc1ccccn1
inactive: [2] | [3] | [4] | [5]

C[C@H]1c2cccc(O)c2C(O)=C2C(=O)[C@]3(O)C(O)=C(C(N)=O)C(=O)[C@@H](N(C)C)[C@@H]3[C@@H](O)[C@@H]21
inactive: [2] | [3] | [4] | [5]

Nc1nnc(-c2cccc(Cl)c2Cl)c(N)n1
inactive: [2] | [3] | [4] | [5]

CCC(C)(C)C(=O)O[C@H]1C[C@@H](C)C=C2C=C[C@H](C)[C@H](CC[C@@H]3C[C@@H](O)CC(=O)O3)[C@H]21
inactive: [2]

CC(=O)O[C@@]12CO[C@@H]1C[C@H](O)[C@@]1(C)C(=O)[C@H](O)C3=C(C)[C@@H](OC(=O)[C@H](O)[C@@H](NC(=O)OC(C)(C)C)c4ccccc4)C[C@@](O)([C@@H](OC(=O)c4ccccc4)[C@H]21)C3(C)C
inactive: [2] | [3] | [4]

COC(=O)C(c1ccccc1Cl)N1CCc2sccc2C1 (stereo not drawn)
inactive: [2] | [3] | [4] | [5]

OCCN1C[C@H](O)[C@@H](O)[C@H](O)[C@H]1CO
inactive: [2] | [3]

N=c1nc(N2CCCCC2)cc(N)n1O
inactive: [2] | [3] | [4] | [5]

CCCCc1oc2ccc(NS(C)(=O)=O)cc2c1C(=O)c1ccc(OCCCN(CCCC)CCCC)cc1
inactive: [2] | [3] | [4]

COc1c(C)c2c(c(O)c1C/C=C(\C)CCC(=O)OCCN1CCOCC1)C(=O)OC2
inactive: [2]

O=c1[nH]cc(F)c(=O)[nH]1
inactive: [2] | [3]

COC(=O)C1=C(C)NC(C)=C(C(=O)OC(C)C)C1c1cccc2nonc12 (stereo not drawn)
inactive: [2]

COc1cc([C@@H]2c3cc4c(cc3[C@H](O)[C@H]3COC(=O)[C@H]23)OCO4)cc(OC)c1OC
inactive: [2]

CN(C)C(=O)C(CCN1CCC(O)(c2ccc(Cl)cc2)CC1)(c1ccccc1)c1ccccc1
inactive: [2] | [3]

CCC1C(=O)OCC1Cc1cncn1C (stereo not drawn)
inactive: [2] | [3] | [4] | [5]

CN(C)CC[C@@H](c1ccc(Br)cc1)c1ccccn1
inactive: [2] | [3] | [4] | [5]

CN(C)c1nc(N(C)C)nc(N(C)C)n1
inactive: [2]

C=CC(=O)Nc1cc2c(Nc3ccc(F)c(Cl)c3)ncnc2cc1OCCCN1CCOCC1
inactive: [2]

NC(=O)N/N=C/c1ccc([N+](=O)[O-])o1
inactive: [2] | [3] | [4]

COc1cc2c(c(OC)c1OC)-c1ccc(OC)c(=O)cc1[C@@H](NC(C)=O)CC2
inactive: [2] | [3] | [4]

CCCSc1ccc2nc(NC(=O)OC)[nH]c2c1
inactive: [2]

COc1cc2ncnc(Nc3ccc(F)c(Cl)c3)c2cc1OCCCN1CCOCC1
active: [3] 2220 nM | [4] 1.11 µM
inactive: [2]

CN1CCC[C@@H]1Cc1c[nH]c2ccc(CCS(=O)(=O)c3ccccc3)cc12
inactive: [2] | [3] | [4] | [5]

Cc1ccc(-c2cc(C(F)(F)F)nn2-c2ccc(S(N)(=O)=O)cc2)cc1
inactive: [2] | [3] | [4] | [5]

CC[C@@]1(O)C(=O)OCc2c1cc1n(c2=O)Cc2cc3c(CN(C)C)c(O)ccc3nc2-1
active: [2] 8.63 µM | [3] 2.82 µM and 1.09 µM | [4] 1.72 µM | [5] 2.82 µM and 3.06 µM

O=C1OCCN1/N=C/c1ccc([N+](=O)[O-])o1
inactive: [2] | [3] | [4]

CC(C)C(=O)Nc1ccc([N+](=O)[O-])c(C(F)(F)F)c1
inactive: [2] | [3] | [4]

Clc1ccc(C(c2ccccc2Cl)C(Cl)Cl)cc1 (stereo not drawn)
inactive: [2] | [3] | [4] | [5]

O=C1CCC(N2C(=O)c3ccccc3C2=O)C(=O)N1 (stereo not drawn)
inactive: [2] | [3] | [4] | [5]

COC(=O)C1=C(C)NC(C)=C(C(=O)OCCN(C)Cc2ccccc2)C1c1cccc([N+](=O)[O-])c1 (stereo not drawn)
inactive: [2]

CN(CCOc1ccc(CC2SC(=O)NC2=O)cc1)c1ccccn1 (stereo not drawn)
inactive: [2] | [3] | [4] | [5]

NC(=Nc1ccccc1)Nc1ccccc1
inactive: [2] | [3] | [4] | [5]

CN1C(=O)CC(C)(c2ccccc2)C1=O (stereo not drawn)
inactive: [2] | [3] | [4] | [5]

Nc1[nH]c(=O)ncc1F
inactive: [2] | [3] | [4] | [5]

Cc1ccc2c(n1)Oc1ccc(C(C)C(=O)OCC(=O)N(C)C)cc1C2 (stereo not drawn)
inactive: [2] | [3] | [4] | [5]

Cc1cn([C@H]2C=C[C@@H](CO)O2)c(=O)[nH]c1=O
inactive: [2] | [3] | [4] | [5]

CC(C)[N+](C)(CCOC(=O)C1c2ccccc2Oc2ccccc21)C(C)C
inactive: [2] | [3] | [4] | [5]

CNC1(C)C2CCC(C2)C1(C)C (stereo not drawn)
inactive: [2] | [3] | [4] | [5]

NNc1nncc2ccccc12
inactive: [2] | [3] | [4] | [5]

COc1ccc([C@@H]2Sc3ccccc3N(CCN(C)C)C(=O)[C@@H]2OC(C)=O)cc1
inactive: [2] | [3] | [4] | [5]

COc1ccc(Cl)cc1C(=O)NCCc1ccc(S(=O)(=O)NC(=O)NC2CCCCC2)cc1
inactive: [2] | [3] | [4] | [5]

O=c1c(O)c(-c2ccc(O)c(O)c2)oc2cc(O)cc(O)c12
inactive: [2] | [3] | [4] | [5]

CCOc1ccc2ccccc2c1C(=O)N[C@@H]1C(=O)N2[C@@H]1SC(C)(C)[C@@H]2C(=O)O
inactive: [2] | [3] | [4] | [5]

Oc1ccc(C2CNCCc3c2cc(O)c(O)c3Cl)cc1 (stereo not drawn)
inactive: [2] | [3] | [4] | [5]

CC[C@@H]([C@H](C)O)n1ncn(-c2ccc(N3CCN(c4ccc(OC[C@@H]5CO[C@@](Cn6cncn6)(c6ccc(F)cc6F)C5)cc4)CC3)cc2)c1=O
inactive: [2] | [3] | [4] | [5]

C1N2CN3CN1CN(C2)C3
inactive: [2] | [3] | [4] | [5]

CN(C)CCC=C1c2ccccc2CCc2ccccc21
inactive: [2] | [3] | [4] | [5]

CN1CCN(CCCN2c3ccccc3Sc3ccc(Cl)cc32)CC1
inactive: [2] | [3] | [4] | [5]

O=C(NCCN1CCOCC1)c1ccc(Cl)cc1
inactive: [2] | [3] | [4] | [5]

CCC(=O)O[C@H]1[C@H](O[C@@H]2[C@@H](C)[C@H](O[C@H]3C[C@@](C)(OC)[C@@H](O)[C@H](C)O3)[C@@H](C)C(=O)O[C@H](CC)[C@@](C)(O)[C@H](O)[C@@H](C)C(=O)[C@H](C)C[C@@]2(C)O)O[C@H](C)C[C@@H]1N(C)C
inactive: [2] | [3] | [4] | [5]

Cc1oncc1C(=O)Nc1ccc(C(F)(F)F)cc1
inactive: [2] | [3] | [4] | [5]
